In PubChem BioAssay (NCI) one finds growth data, which are given here for 8 compounds.

Compounds without any hit were thinned out: in the full panel of roughly 83,000, 20% have a hit.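 Negative percent growth values reflect cell death: -40 means 40% of the cells present at the start died, and -100 means all died.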 A number with no mark means an inactive call. Active and inactive are the calls of the source. Rule for the calls: active = growth percent below 10; inactive = the rest.

Common to all, as to assay: NCI-60 one-dose screen, 48 h (100 = growth as untreated, 0 = no growth, -100 = all killed)
Test [1] deals with NCI-H23 lung. The conditions noted are these: 10 µM unless noted.
Test [2] deals with NCI-H226 lung. The note with it: 10 µM unless noted.
In test [3] the test system is MDA-MB-231 breast. The note with it: 10 µM unless noted.
Test [4] concerns SF-268 CNS. The note with it: 10 µM unless noted.
Test [5] has as its system SF-539 CNS. The note with it: 10 µM unless noted.
The subject of test [6] is HCT-15 colon. The note with it: 10 µM.
In test [7] the test system is HT29 colon. The conditions noted are these: 10 µM unless noted.
In test [8] the test system is SNB-75 CNS. The note with it: 10 µM unless noted.
Test [9] has as its system PC-3 prostate. The conditions noted are these: 10 µM unless noted.
Test [10] concerns SK-MEL-5 melanoma. The conditions noted are these: 10 µM unless noted.
For test [11], the system named is UACC-62 melanoma. The note with it: 10 µM unless noted.
Test [12] concerns SK-MEL-28 melanoma. The conditions noted are these: 10 µM unless noted.
Test [13] relates to SN12C renal. The conditions noted are these: 10 µM unless noted.
Test [14] has as its system ACHN renal. The note with it: 10 µM unless noted.
Test [15] relates to OVCAR-8 ovarian. The conditions noted are these: 10 µM unless noted.
Test [16] has as its system OVCAR-3 ovarian. The conditions noted are these: 10 µM unless noted.
The subject of test [17] is MDA-MB-435 melanoma. The note with it: 10 µM unless noted.
Test [18] concerns MCF7 breast. The note with it: 10 µM unless noted.
For test [19], the system named is KM12 colon. The note with it: 10 µM unless noted.
Test [20] has as its system NCI/ADR-RES ovarian. The conditions noted are these: 10 µM unless noted.

`Nc1cccc(CC(=O)Nc2ccc(S(=O)(=O)F)cc2)c1`: the growth in [1] was 99.7%; in [2], 93.9%; in [3] it was 94.4%; in test [4], 107%; in test [5], 97.4%; in [6] it was 101%. For the same compound, the growth was 91.9% in [7]; 71.8% in [8]; 82.2% in [9]; 104% in test [10]; 90.5% in [11]; 87.5% in test [12]. Moreover, the growth is 100% in test [13]; 112% in test [14]; 91.2% in [15]; 102% in [16]; 89.8% in [17]; 86.7% in test [18]. Further, the growth in test [19] was 92.2%.

Consider `CC12CCC(=O)C=C1CCC1C2CCC2(C)C(C(=O)COC(=O)Cc3ccc(N(CCCl)CCCl)cc3)CCC12` (stereo not drawn), for which the growth in test [1] was 94%; in test [2], 72.5%; in [3], 108%; in test [4], 77.9%; in test [5], 63%; in test [6], 86.2%. In addition, the growth in test [7] was 88.5%; in [8] it was 83.3%; in test [9] it was 36.1%; in test [10] it was 85%; in test [11] it was 66.3%; in test [12], 104%. Further, the growth in test [13] is 73.2%; in [14] it was 40.3%; in [15], 79.1%; in test [16], 107%; in [20] it was 91.8%; in test [17], 96.1%. In addition, the growth in test [18] was 70.5%; in [19], 101%.

Take `N#[N+]c1cnc([O-])[nH]c1=O`: the growth in test [1] was 26.9%; in test [2], 88%; in test [3] it was 95.5%; in test [4], 97.5%; in test [5], 97.5%; in test [6], 89.1%. Further, the growth was 105% in test [7]; 74.7% in [8]; 92.7% in test [9]; 97% in [10]; 85.6% in [11]; 104% in [12]. The growth in [13] is 84.9%; in test [14], 94.4%; in [15] it was 88.7%; in test [20] it was -8.91% (active); in test [17], 106%; in [18], 100%. Besides, in test [19], the growth was 100%.

For the compound `O=C(Nc1ccc(S(=O)(=O)F)cc1)Oc1ccccc1`, the growth in test [1] is 97.8%; in test [2], 99.5%; in test [3] it was 104%; in test [4] it was 102%; in test [5], 104%; in test [6] it was 104%. Further, the growth was 102% in [7]; 85.5% in [8]; 93.4% in test [9]; 96.3% in test [10]; 97.5% in [11]; 99.2% in test [12]. The growth in test [13] was 104%; in test [14], 106%; in test [15] it was 101%; in test [16] it was 105%; in [20], 103%; in test [17] it was 99.9%. Moreover, the growth in test [18] is 91.6%; in [19], 102%.

As for `CCOc1cc(C=C(C#N)C#N)cc(Br)c1O`, the growth in test [1] is 99%; in test [2] it was 106%; in test [3], 109%; in test [4], 95.6%; in [5] it was 99.5%; in [6], 102%. Moreover, the growth in [7] is 92.5%; in [8], 83.5%; in [9], 98.4%; in [10], 105%; in test [11] it was 105%; in test [12], 109%. Also, the growth in test [13] was 106%; in test [14], 106%; in test [15], 102%; in [16], 98.8%; in test [20] it was 104%; in test [17], 101%. In addition, the growth was 96% in test [18] and 103% in [19].

For `Fc1ccc(C2=NN(c3ccccc3)C(c3sc(N(CCCl)CCCl)nc3Cl)C2)cc1` (stereo not drawn), the growth was 85.4% in test [1]; 74.1% in [2]; 69% in test [3]; 86.5% in test [4]; 101% in test [5]; 94.3% in test [6]. Besides, the growth in test [7] is 81.2%; in test [8] it was 68.7%; in [9], 68.2%; in [10] it was 83.2%; in test [11], 59.8%; in test [12], 111%. Also, the growth in test [13] is 86.9%; in test [14] it was 79.4%; in [15], 87.5%; in test [16], 91.7%; in test [20] it was 92.3%; in test [17], 93.9%. For the same compound, the values for the growth in [18] and in test [19] were 72.2% and 81.1%, respectively.

As to `O=C(O)CC(Br)C(=O)CBr` (stereo not drawn), the growth in test [1] was 108%; in [2] it was 91.9%; in test [3], 98.2%; in test [4], 106%; in test [5], 95.3%; in [6], 93.5%. In addition, the growth in test [7] is 109%; in [8], 93.5%; in [9], 98.7%; in test [10], 106%; in [11], 102%; in [12], 102%. Also, the growth in test [13] was 107%; in test [14] it was 99%; in test [15], 99.4%; in test [16] it was 114%; in test [20], 111%; in test [17], 108%. Also, the growth in test [18] is 86.3%; in test [19], 111%.

In the case of `CC(=O)Nc1ccc(C=C2C(=O)NC(=O)NC2=O)cc1`, the growth was 101% in [1]; 101% in [2]; 104% in [3]; 111% in test [4]; 105% in [5]; 103% in test [6]. The growth in test [7] was 109%; in [8], 84.2%; in [9], 93.3%; in test [10], 115%; in [11], 99.1%; in test [12] it was 106%. Further, the growth in test [13] was 103%; in test [14], 109%; in test [15], 101%; in test [16] it was 125%; in test [20] it was 108%; in test [17], 101%. The growth in test [18] is 94%; in test [19], 112%.
